About 2,000 (36%) of roughly 5,500 compounds were called active. About 18% were inconclusive and are not listed. Rule as the data show it: active = normalized growth mostly below about 0.91 (no sharp cut-off); inconclusive = no clear call, values can overlap the other calls; inactive = mostly above about 0.92. The list shows a part of the results.
Test: chemical genetic growth profiling, strain panel (AID 1159580);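 also: tested at 20 µM; growth read once vehicle control cultures reached saturation at 30 °C; 1 = growth at the plate median or of vehicle wells; lower values mean less growth of the strain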
Settings: S. cerevisiae deletion strains, growth OD
[1] = locus YAL021C, strain ccr4, hits give low values
[2] = locus YAL026C, strain drs2, hits give low values
[3] = locus YAL030W, strain snc1, hits give low values
[4] = locus YBL061C, strain skt5, hits give low values
[5] = locus YBR009C, strain hhf1, hits give low values
[6] = locus YBR023C, strain chs3, hits give low values
[7] = locus YBR171W, strain sec66, hits give low values
[8] = locus YBR231C, strain swc5, hits give low values
[9] = locus YBR279W, strain paf1, hits give low values
[10] = locus YCL011C, strain gbp2, hits give low values
[11] = locus YCL016C, strain dcc1, hits give low values
[12] = locus YCL069W, strain vba3, hits give low values
[13] = locus YCR088W, strain abp1, hits give low values
[14] = locus YDL005C, strain med2, hits give low values
[15] = locus YDL040C, strain nat1, hits give low values
[16] = locus YDR001C, strain nth1, hits give low values
[17] = locus YDR069C, strain doa4, hits give low values
[18] = locus YDR137W, strain rgp1, hits give low values
[19] = locus YDR159W, strain sac3, hits give low values
[20] = locus YDR297W, strain sur2, hits give low values
[21] = locus YDR334W, strain swr1, hits give low values
[22] = locus YDR335W, strain msn5, hits give low values
[23] = locus YDR392W, strain spt3, hits give low values
[24] = locus YEL003W, strain gim4, hits give low values
[25] = locus YEL037C, strain rad23, hits give low values
[26] = locus YEL061C, strain CIN8 (second series), hits give low values
[27] = locus YER015W, strain faa2, hits give low values
[28] = locus YER016W, strain bim1, hits give low values
[29] = locus YER111C, strain swi4, hits give low values
[30] = locus YER155C, strain BEM2 (second series), hits give low values
[31] = locus YFR010W, strain ubp6, hits give low values
[32] = locus YGL167C, strain pmr1, hits give low values
[33] = locus YGL173C, strain kem1, hits give low values
[34] = locus YGL227W, strain vid30, hits give low values
[35] = locus YGL240W, strain doc1, hits give low values
[36] = locus YGL253W, strain hxk2, hits give low values
[37] = locus YHR013C, strain ard1, hits give low values
[38] = locus YHR027C, strain rpn1, hits give low values
[39] = locus YHR030C, strain SLT2, hits give low values
[40] = locus YHR079C, strain IRE1, hits give low values
[41] = locus YHR142W, strain chs7, hits give low values
[42] = locus YJL092W, strain hpr5, hits give low values
[43] = locus YJL095W, strain BCK1 (second series), hits give low values
[44] = locus YJL095W, strain BCK1, hits give low values
[45] = locus YJL115W, strain asf1, hits give low values
[46] = locus YJL129C, strain trk1, hits give low values
[47] = locus YJL154C, strain vps35, hits give low values
[48] = locus YJL164C, strain tpk1, hits give low values
[49] = locus YJL166W, strain qcr8, hits give low values
[50] = locus YJL187C, strain SWE1, hits give low values
[51] = locus YJR066W, strain TOR1, hits give low values
[52] = locus YKL160W, strain elf1, hits give low values
[53] = locus YKR026C, strain gcn3, hits give low values
[54] = locus YKR091W, strain srl3, hits give low values
[55] = locus YLL001W, strain dnm1, hits give low values
[56] = locus YLL026W, hits give low values
[57] = locus YLL041C, strain sdh2, hits give low values
[58] = locus YLR027C, strain aat2, hits give low values
[59] = locus YLR113W, strain HOG1, hits give low values
[60] = locus YLR221C, strain rsa3, hits give low values
[61] = locus YLR258W, strain gsy2, hits give low values
[62] = locus YLR262C, strain YPT6 (second series), hits give low values
[63] = locus YLR320W, strain mms22, hits give low values
[64] = locus YLR342W, strain FKS1, hits give low values
[65] = locus YLR357W, strain rsc2, hits give low values
[66] = locus YLR370C, strain arc18, hits give low values
[67] = locus YLR384C, strain iki3, hits give low values
[68] = locus YML120C, strain ndi1, hits give low values
[69] = locus YMR058W, strain fet3, hits give low values
[70] = locus YMR125W, strain sto1, hits give low values
[71] = locus YMR129W, hits give low values
[72] = locus YMR205C, strain PFK2, hits give low values
[73] = locus YMR231W, strain pep5, hits give low values
[74] = locus YNL071W, strain lat1, hits give low values
[75] = locus YNL183C, strain NPR1, hits give low values
[76] = locus YNL209W, strain ssb2, hits give low values
[77] = locus YNL248C, strain rpa49, hits give low values
[78] = locus YNL322C, strain KRE1 (second series), hits give low values
[79] = locus YNR049C, strain mso1, hits give low values
[80] = locus YOR001W, strain rrp6, hits give low values
[81] = locus YOR070C, strain gyp1, hits give low values
[82] = locus YOR080W, strain dia2, hits give low values
[83] = locus YOR083W, strain WHI5, hits give low values
[84] = locus YOR106W, strain vam3, hits give low values
[85] = locus YOR231W, strain MKK1, hits give low values
[86] = locus YOR265W, strain rbl2, hits give low values
[87] = locus YOR270C, strain vph1, hits give low values
[88] = locus YOR290C, strain snf2, hits give low values
[89] = locus YPL051W, strain arl3, hits give low values
[90] = locus YPL078C, strain atp4, hits give low values
[91] = locus YPL106C, strain sse1, hits give low values
[92] = locus YPL240C, strain hsp82, hits give low values
[93] = locus YPL256C, strain CLN2, hits give low values
[94] = locus YAL013W, strain DEP1, hits give low values
[95] = locus YAL040C, strain CLN3, hits give low values
[96] = locus YCL061C, strain MRC1 (second series), hits give low values
[97] = locus YDR150W, strain NUM1, hits give low values
[98] = locus YDR363W, strain ESC2, hits give low values
[99] = locus YER002W, strain NOP16, hits give low values
[100] = locus YGR078C, strain PAC10, hits give low values
[101] = locus YGR229C, strain SMI1, hits give low values
[102] = locus YJR075W, strain HOC1, hits give low values
[103] = locus YMR263W, strain SAP30, hits give low values
[104] = locus YMR307W, strain GAS1, hits give low values
[105] = locus YNL128W, strain TEP1, hits give low values
[106] = locus YNL175C, strain NOP13, hits give low values
[107] = locus YNL197C, strain WHI3, hits give low values
[108] = locus YNL224C, strain SQS1, hits give low values
[109] = locus YOR083W, strain WHI5 (second series), hits give low values
[110] = locus YPL055C, strain LGE1, hits give low values
[111] = locus YPL241C, strain CIN2, hits give low values

Measured: normalized growth

O=C(O)[C@H]1/C(=C/CO)O[C@@H]2CC(=O)N21
inactive: [1] 0.992 | [2] 0.991 | [3] 0.992 | [4] 0.955 | [5] 1.01 | [6] 0.978 | [7] 0.983 | [8] 1.02 | [9] 0.976 | [10] 1.02 | [11] 0.972 | [12] 0.986 | [13] 0.986 | [14] 0.971 | [15] 0.982 | [16] 0.981 | [17] 1.01 | [18] 0.982 | [19] 0.97 | locus YDR195W, strain ref2 0.96 | [20] 1 | [21] 0.988 | [22] 0.976 | [23] 0.883 | [24] 1 | [25] 0.985 | [26] 0.986 | [27] 0.996 | [28] 0.957 | [29] 0.973 | [30] 0.999 | [31] 1.02 | [32] 0.986 | [33] 0.997 | [34] 0.971 | [35] 1.01 | [36] 0.959 | [37] 0.957 | [38] 0.992 | [39] 0.964 | [40] 0.959 | [41] 0.959 | [42] 0.999 | [43] 1 | [44] 0.991 | [45] 0.983 | [46] 0.941 | [47] 0.982 | [48] 0.993 | [49] 1.03 | [50] 0.995 | [51] 0.936 | [52] 0.955 | [53] 0.99 | [54] 0.986 | [55] 0.984 | [56] 0.987 | [57] 1.02 | [58] 1 | [59] 0.974 | [60] 1.01 | [61] 1 | [62] 1.02 | [63] 1.01 | [64] 0.965 | [65] 0.931 | [66] 0.972 | [67] 0.98 | [68] 0.997 | [69] 0.993 | [70] 0.954 | [71] 0.981 | [72] 0.99 | [73] 0.983 | [74] 0.996 | [75] 0.952 | [76] 0.98 | [77] 0.935 | [78] 0.973 | [79] 0.972 | [80] 1.03 | [81] 0.994 | [82] 0.988 | [83] 0.909 | [84] 0.952 | [85] 0.987 | [86] 0.993 | [87] 1 | [88] 0.986 | [89] 0.979 | [90] 0.967 | [91] 0.979 | [92] 1.01 | [93] 0.959

Oc1cc2c(cc1O)[C@H]1c3ccccc3CN[C@@H]1CC2
inactive: [95] 1.01 | [98] 0.985 | [99] 1.03 | [100] 1 | [103] 1 | [105] 1.01 | [106] 1.03 | [107] 1.02 | [108] 1.02 | [109] 1.01
active: [94] 0.9 | [96] 0.845 | [97] 0.848 | [101] 0.685 | [102] 0.843 | [104] 0.871 | [110] 0.864 | [111] 0.925

Oc1cc2c(cc1O)C(c1ccccc1)CNCC2 (configuration not stated)
inactive: [94] 0.977 | [1] 0.972 | [2] 0.988 | [3] 1.01 | [95] 1.03 | [4] 0.996 | [5] 1.05 | [6] 0.998 | [7] 0.912 | [8] 1.01 | [9] 0.988 | [10] 0.984 | [11] 1 | [96] 0.982 | locus YCL061C, strain MRC1, hits give low values 0.992 | [12] 1 | [13] 0.999 | [14] 1 | [15] 1.01 | [16] 0.994 | [17] 0.974 | [18] 0.967 | [97] 0.963 | [19] 1.01 | locus YDR195W, strain ref2 1.07 | [20] 0.996 | [21] 0.963 | [22] 0.979 | [98] 0.983 | [23] 0.845 | [24] 0.976 | [25] 1 | [26] 0.99 | [99] 1 | [27] 1.02 | [28] 1.01 | [29] 0.993 | [30] 1.01 | [31] 0.95 | [32] 0.994 | [33] 1 | [34] 1.01 | [35] 1.05 | [36] 0.991 | [101] 0.958 | [37] 0.96 | [38] 0.989 | [39] 0.986 | [40] 0.989 | [41] 0.916 | [42] 0.974 | [43] 1.01 | [44] 0.98 | [45] 0.991 | [46] 0.921 | [47] 1 | [48] 0.967 | [49] 0.995 | [50] 1 | [51] 0.943 | [52] 0.942 | [53] 0.995 | [54] 1 | [55] 0.989 | [56] 1 | [57] 0.989 | [58] 0.977 | [59] 0.979 | [60] 0.948 | [61] 1.02 | [62] 0.919 | [63] 0.966 | [64] 0.994 | [65] 1.04 | [66] 0.991 | [67] 1.01 | [68] 0.94 | [69] 0.945 | [70] 1.02 | [71] 0.984 | [72] 1.06 | [73] 1.02 | [104] 0.992 | [74] 0.964 | [105] 0.981 | [106] 1.04 | [75] 0.952 | [107] 1.03 | [76] 0.997 | [108] 0.993 | [77] 0.93 | [78] 0.989 | [79] 1 | [80] 0.918 | [81] 0.992 | [82] 1 | [109] 1.02 | [83] 0.922 | [84] 0.919 | [85] 0.941 | [86] 0.997 | [87] 0.967 | [88] 0.92 | [89] 0.938 | [110] 0.948 | [90] 0.945 | [91] 0.972 | [92] 0.983 | [111] 0.997 | [93] 0.984

NC1CCc2cc(O)c(O)cc2C1 (configuration not stated)
inactive: [94] 0.978 | [95] 1.01 | [96] 1.01 | [97] 1.01 | [98] 0.979 | [99] 1.02 | [100] 1.04 | [102] 0.985 | [103] 0.997 | [105] 1.01 | [106] 1.02 | [107] 1.01 | [108] 1.01 | [109] 1.08 | [110] 0.976
